From PubChem BioAssay (Tox21) come the findings set out here.

Values without a mark were called inactive. Records with an inconclusive call do not appear. Active and inactive are the calls of the source. Unless noted, the call rests on the fitted dose curve; in most records, active means well fitted curve in the direction sought with a large enough effect in the repeat runs; inconclusive means weak or mixed curves; inactive means no such curve, though single readings can be large; an effect the other way counts as inactive or inconclusive.

Assay [1] is described as follows: qHTS assay to identify small molecule antagonists of the androgen receptor (AR) signaling pathway using the MDA cell line in the presence of 0.5 nM R1881 - cell viability counter screen (AID 1259242). Further: nearly all actives have a fitted effect of over 45% in size. Further: potency means the concentration at half of the fitted maximal effect. The method, boiled down: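 MDA-kb2 cells (MMTV-luciferase, AR/GR responsive) were treated with compounds plus 0.5 nM R1881 (final) for 16 hr at 37C, 0% CO2. Viability was then read in the same wells as live-cell protease fluorescence (CellTiter-Fluor, 30 min).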
For orientation: qHTS replaces the single test concentration by a dilution series.

The target of assay [2] is Estrogen receptor (Homo sapiens) (UniProt P03372). Description: qHTS assay to identify small molecule antagonists of the estrogen receptor alpha (ER-alpha) signaling pathway using the BG1 cell line in the presence of 0.1 nM 17-beta-estradiol (AID 1259244). Further: nearly all actives have a fitted effect of over 50% in size. Further: potency means the concentration at half of the fitted maximal effect. An outline of the steps: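 VM7Luc4E2 cells (endogenous full-length ER-alpha, 4×ERE-luciferase), kept 5 days in phenol red-free, charcoal-stripped FBS medium; 4,000 cells/well. Compounds added with 0.1 nM (final) 17beta-estradiol, 22 hr at 37C; luminescence read with ONE-Glo after 30 min.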

Assay [3] in a line: qHTS assay to identify small molecule phospholipidosis (PLD) inducers (AID 1259344; active means well fitted curve in the direction sought with a large enough effect; an effect the other way counts as inactive or inconclusive). An outline of the steps:
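HepG2 cells, 900/well, treated with compound plus LipidTOX Red for 24 h at 37 C; amiodarone positive and DMSO negative controls. Fixed with paraformaldehyde/Hoechst, then high-content imaging scored LipidTOX pit count and integrated intensity per well and per cell.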

The nature of assay [4]: qHTS assay to identify small molecule HDAC inhibitors (AID 1259364). Further: top concentration of the series differs between compounds; nearly all actives have a fitted effect of over 45% in size. The method, boiled down: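 Wild-type HCT-116 cells, plated overnight at 37 C, exposed to compounds 2 hr at 37 C; luminogenic HDAC-Glo substrate then added 30 min at room temperature. Luminescence reports relative endogenous class I/II HDAC activity.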
Assay [5] is described as follows: qHTS assay to identify small molecule agonists of the sonic hedgehog signaling (Shh) pathway - cell viability counter screen (AID 1259366). Further: nearly all actives have a fitted effect of over 50% in size. Further: potency means the concentration at half of the fitted maximal effect. An outline of the steps: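 Same-well cytotoxicity read. Gli1-Luc reporter 3T3 cells; compounds 24hr, 37C/5% CO2; CellTiter-Fluor fluorescence.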
Assay [6] can be described thus: qHTS assay to identify small molecule agonists of the androgen receptor (AR) signaling pathway in the presence of an antagonist - cell viability counter screen (AID 1259379). Further: nearly all actives have a fitted effect of over 25% in size. Further: potency means the concentration at half of the fitted maximal effect. An outline of the steps:
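MDA-kb2 cells (MMTV-luciferase, AR/GR), 3,000/well, 5 h attachment, then 3.0 µM nilutamide (final) and compounds at 15 concentrations. Viability by CellTiter-Fluor fluorescence after 16 h at 37 °C, 0% CO2, in the reporter wells.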

Assay [7] can be described thus: qHTS assay to identify small molecule agonists of the estrogen receptor beta (ER-beta) signaling pathway - cell viability counter screen (AID 1259380). Further: nearly all actives have a fitted effect of over 30% in size. Further: potency means the concentration at half of the fitted maximal effect. The method, boiled down:
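ER-beta-UAS-bla HEK293T cells in medium with 2% charcoal-stripped FBS, pre-incubated 6 hr, then treated 16 hr at 37C. Cytotoxicity read in the same wells by CellTiter-Glo luminescence after 30 min at room temperature.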

Assay [8] can be described thus: qHTS assay to identify small molecule antagonists of the estrogen receptor beta (ER-beta) signaling pathway - cell viability counter screen (AID 1259382). Further: series mostly up to about 92 µM; nearly all actives have a fitted effect of over 55% in size. An outline of the steps:
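ER-beta-UAS-bla HEK293T cells in 2% charcoal-stripped FBS medium, treated with compound plus 1 nM 17-beta-estradiol for 16 h at 37C. Viability read by CellTiter-Glo luminescence after 30 min at room temperature in the same wells.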

For assay [9], the target named is Estrogen receptor (Homo sapiens) (UniProt P03372). Description: qHTS assay to identify small molecule agonists of the estrogen receptor alpha (ER-alpha) signaling pathway in the presence of an antagonist (AID 1259383; calls by dose curve; further: top concentration of the series differs between compounds; nearly all actives have a fitted effect of over 15% in size). An outline of the steps:
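VM7Luc4E2 cells express endogenous full-length ER-alpha with an ERE-luciferase reporter and were hormone-deprived for 5 days. Compounds at 15 concentrations were added with 10.0nM ICI-182,780 for 22hr at 37C. Luminescence was read with ONE-Glo.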

Assay [10] is described as follows: qHTS assay to identify small molecule agonists or antagonists of the thyroid stimulating hormone receptor (TSHR) signaling pathway - wild type cell line counter screen (AID 1259384; calls by dose curve). An outline of the steps: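 Wild-type Hek293 cells, 800/well, 18 h at 37C, then compound with Ro20-1724 for 30 min RT. cAMP by HTRF (cAMP-d2/anti-cAMP cryptate), 1 h RT, fluorescence read. 15 concentrations, triplicates.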

For assay [11], the target named is Thyrotropin receptor (Homo sapiens) (UniProt P16473). Description: qHTS assay to identify small molecule antagonists of the thyroid stimulating hormone receptor (TSHR) signaling pathway (AID 1259385; calls by dose curve; further: nearly all actives have a fitted effect of over 20% in size; further: potency means the concentration at half of the fitted maximal effect). The method, boiled down:
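TSHR-HEK293 cells (800/well) plated 18 h, then compounds with Ro20-1724 and TSH at 1.5 ng/mL final, 30 min at room temperature. cAMP quantified by HTRF (cAMP-d2/anti-cAMP-cryptate, 1 h); 15 concentrations in triplicate.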

A short description of assay [12]: qHTS assay to identify small molecule agonists of the estrogen receptor alpha (ER-alpha) signaling pathway in the presence of an antagonist - cell viability counter screen (AID 1259386).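 Further: series mostly up to about 92 µM; cells exposed to compounds for 22 h at 37 °C before the viability read; nearly all actives have a fitted effect of over 30% in size.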 An outline of the steps: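 Cell viability in VM7Luc4E2 cells (endogenous full-length ER-alpha) measured by CellTiter-Fluor fluorescence in the same wells as the luciferase screen. Cells pre-cultured 5 days in charcoal-stripped serum, then treated 22 h with compounds at 15 concentrations plus 10.0nM ICI-182,780.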

Assay [13] in a line: qHTS assay to identify small molecule antagonists of the sonic hedgehog signaling (Shh) pathway - cell viability counter screen (AID 1259367). Further: nearly all actives have a fitted effect of over 55% in size. An outline of the steps: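 NIH/3T3-derived Gli1-Luc reporter cells, 2,000/well, plated 4 hr before compound addition, then stimulated with conditioned medium for 24 hr at 37C. Viability measured in the same wells by CellTiter-Fluor fluorescence, reagent added at 23 hr for 1 hr.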

A short description of assay [14]: qHTS assay to identify small molecule agonists of the sonic hedgehog signaling (Shh) pathway (AID 1259368; calls by dose curve;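 further: NIH/3T3-derived 3T3Gli1-Luc cells carrying a stable Gli1-driven firefly luciferase reporter; series mostly up to about 92 µM; nearly all actives have a fitted effect of over 15% in size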). An outline of the steps:
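NIH/3T3-derived 3T3Gli1-Luc cells with stably integrated Gli1-driven firefly luciferase, 2,000 cells/well, compounds added after 4 hr. Incubated 24 hr at 37C, 5% CO2; luminescence read after 30 min with luciferase reagent at room temperature.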

A short description of assay [15]: qHTS assay to identify small molecule antagonists of the sonic hedgehog signaling (Shh) pathway (AID 1259369; calls by dose curve; further: nearly all actives have a fitted effect of over 45% in size; further: potency means the concentration at half of the fitted maximal effect). The method, boiled down: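 NIH/3T3-derived Gli1-Luc reporter cells plated 4 h, dosed with compound, then stimulated with conditioned medium for 24 h at 37 C. Firefly luciferase luminescence read after 30 min with detection reagent at room temperature.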

The target of assay [16] is Estrogen receptor beta (Homo sapiens) (UniProt Q92731). Put plainly: qHTS assay to identify small molecule antagonists of the estrogen receptor beta (ER-beta) signaling pathway (AID 1259378; active means well fitted inhibition curve with a large enough effect in the signal ratio in the repeat runs, not every such curve was filed as active; the % refers to the signal ratio; further: potency means the concentration at half of the fitted maximal effect). The method, boiled down:
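ER-beta-UAS-bla HEK293T cells in 2% charcoal-stripped FBS medium treated with compound plus 1nM final 17-beta-estradiol for 16 hr at 37C. Beta-lactamase reporter read by FRET substrate fluorescence after 2 hours at room temperature.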

Assay [17] in a line: qHTS assay to identify small molecule HDAC inhibitors - cell viability counter screen (AID 1259365). Further: series mostly up to about 92 µM; nearly all actives have a fitted effect of over 50% in size. An outline of the steps: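 After overnight seeding at 1,500 cells per well, wild-type HCT-116 cultures took up compounds in DMSO for 2hr at 37 C. Viable cell content came from luminescence with CellTiter-Glo.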
Assay [18] deals with Estrogen receptor beta (Homo sapiens) (UniProt Q92731). Description: qHTS assay to identify small molecule agonists of the estrogen receptor beta (ER-beta) signaling pathway (AID 1259377; active means well fitted activation curve with a large enough effect in the signal ratio in the repeat runs, not every such curve was filed as active; the % refers to the signal ratio). An outline of the steps: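 Read-out: beta-lactamase FRET fluorescence. Cell line: ER-beta-UAS-bla HEK293T in 2% charcoal-stripped FBS. Exposure: 16 hr at 37C. Substrate step: 2 h at room temperature.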
Estrogen receptor beta (Homo sapiens), sequence (Q92731 whole entry, looked up): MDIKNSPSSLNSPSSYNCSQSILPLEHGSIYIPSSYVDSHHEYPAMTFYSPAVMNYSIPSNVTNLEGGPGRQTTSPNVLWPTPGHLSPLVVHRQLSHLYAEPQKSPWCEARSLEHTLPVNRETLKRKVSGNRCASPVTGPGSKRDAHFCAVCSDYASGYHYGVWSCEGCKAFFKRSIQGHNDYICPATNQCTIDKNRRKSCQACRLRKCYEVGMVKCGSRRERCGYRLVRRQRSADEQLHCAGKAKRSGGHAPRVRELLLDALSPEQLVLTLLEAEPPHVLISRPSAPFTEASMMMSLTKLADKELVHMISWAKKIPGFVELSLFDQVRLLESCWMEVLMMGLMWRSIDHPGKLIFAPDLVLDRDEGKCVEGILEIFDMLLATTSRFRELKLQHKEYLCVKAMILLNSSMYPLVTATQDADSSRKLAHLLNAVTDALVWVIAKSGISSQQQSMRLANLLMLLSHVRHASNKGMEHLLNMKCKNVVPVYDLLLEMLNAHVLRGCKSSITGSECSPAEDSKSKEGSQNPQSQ

Thyrotropin receptor (Homo sapiens), sequence (P16473 whole entry, looked up): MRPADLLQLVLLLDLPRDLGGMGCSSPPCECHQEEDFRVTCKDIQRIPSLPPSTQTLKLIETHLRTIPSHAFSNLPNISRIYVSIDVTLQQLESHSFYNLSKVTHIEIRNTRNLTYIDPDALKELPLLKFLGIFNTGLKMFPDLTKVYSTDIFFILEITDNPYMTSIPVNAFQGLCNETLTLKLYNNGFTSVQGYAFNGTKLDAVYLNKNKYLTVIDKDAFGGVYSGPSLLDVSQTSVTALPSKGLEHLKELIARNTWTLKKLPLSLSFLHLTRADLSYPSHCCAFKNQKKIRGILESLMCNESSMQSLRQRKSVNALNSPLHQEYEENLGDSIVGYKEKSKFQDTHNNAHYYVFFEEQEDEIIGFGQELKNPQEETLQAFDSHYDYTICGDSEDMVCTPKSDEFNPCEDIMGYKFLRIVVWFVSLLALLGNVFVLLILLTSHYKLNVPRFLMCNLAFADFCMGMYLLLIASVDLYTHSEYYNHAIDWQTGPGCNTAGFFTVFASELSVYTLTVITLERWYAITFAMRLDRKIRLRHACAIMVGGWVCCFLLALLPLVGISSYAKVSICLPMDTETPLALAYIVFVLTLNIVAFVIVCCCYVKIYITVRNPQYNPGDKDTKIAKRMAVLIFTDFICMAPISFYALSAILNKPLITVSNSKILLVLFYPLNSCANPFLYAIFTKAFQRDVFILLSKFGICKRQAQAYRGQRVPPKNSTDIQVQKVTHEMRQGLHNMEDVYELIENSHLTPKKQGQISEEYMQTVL
Estrogen receptor (Homo sapiens), sequence (P03372 whole entry, looked up): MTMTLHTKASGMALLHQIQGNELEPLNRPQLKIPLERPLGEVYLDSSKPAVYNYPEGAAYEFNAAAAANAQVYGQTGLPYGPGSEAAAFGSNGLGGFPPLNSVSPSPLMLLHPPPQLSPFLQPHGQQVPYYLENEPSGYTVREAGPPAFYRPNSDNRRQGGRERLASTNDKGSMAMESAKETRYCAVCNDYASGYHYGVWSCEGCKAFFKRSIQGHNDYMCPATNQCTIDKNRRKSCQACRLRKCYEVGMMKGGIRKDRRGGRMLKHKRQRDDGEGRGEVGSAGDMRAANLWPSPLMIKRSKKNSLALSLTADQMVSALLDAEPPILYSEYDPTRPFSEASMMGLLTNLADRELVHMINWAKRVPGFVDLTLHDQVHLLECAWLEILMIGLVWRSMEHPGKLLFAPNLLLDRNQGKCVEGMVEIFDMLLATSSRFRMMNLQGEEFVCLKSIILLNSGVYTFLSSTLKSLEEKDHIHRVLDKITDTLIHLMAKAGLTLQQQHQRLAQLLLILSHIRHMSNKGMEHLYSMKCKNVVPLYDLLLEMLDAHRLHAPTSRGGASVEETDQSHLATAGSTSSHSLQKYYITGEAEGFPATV

For the compound `CCOC(=O)[C@@](C)(N)Cc1ccc(O)c(O)c1`, the Potency result in [1], in [2], in assay [3], in [4], in [5] and in assay [6] was “inactive” throughout. The Potency entry in [7], in assay [8], in [9], in assay [11] and in assay [12] was “inactive” in each case. In addition, the result in [10] was inactive.
Turning to `CCCCNc1c(C(=O)OCC)c(C)nc2c1cnn2CC`, the Potency entry in assay [1], in assay [2], in [3], in assay [4], in [5] and in assay [13] was “inactive” each time. In addition, the Potency result in assay [14], in assay [16], in assay [6], in assay [7], in assay [9] and in [11] was “inactive” in each case. Moreover, the Potency entry in assay [12] was “inactive”. Further, the Potency in assay [15] was 0.0422 µM (active). In addition, the compound was classed as inactive in assay [10].
On to `CNC(=O)c1cc(Oc2ccc(NC(=O)Nc3ccc(Cl)c(C(F)(F)F)c3)cc2)ccn1`, for which the Potency was 26.6 µM (active) in [1]; 26.6 µM (active) in assay [2]; 26.6 µM (active) in assay [15]; 9.44 µM (active) in assay [16]; 29.8 µM (active) in assay [6]; 29.8 µM (active) in assay [7]. Also, the Potency entry in assay [3], in assay [4], in [14], in assay [9] and in assay [11] was “inactive” each time. Further, the compound was classed as inactive in assay [10].
Take `CC(=O)c1ccccc1N`: the Potency entry in assay [1], in assay [2], in [4], in assay [17], in assay [5] and in [13] was “inactive” in each case. Also, the Potency result in assay [14], in assay [15], in [18], in [16], in [6] and in [7] was “inactive” throughout. Moreover, the Potency entry in assay [8], in [11] and in assay [12] was “inactive” throughout. Also, in assay [10], the compound was classed as inactive.
Take `O=S(=O)(O)CCCN1CCOCC1`: the Potency result in assay [1], in assay [2], in assay [4], in assay [17], in assay [5] and in assay [13] was “inactive” in each case. In addition, the Potency entry in [14], in assay [15], in assay [18], in [16], in [6] and in assay [7] was “inactive” each time. Besides, the Potency result in assay [8], in assay [11] and in assay [12] was “inactive” in each case. The compound was called inactive in assay [10].
As for `NC1(c2ccc(-c3nc4ccn5c(=O)[nH]nc5c4cc3-c3ccccc3)cc2)CCC1`, the Potency is 33.5 µM (active) in assay [1]; 13.3 µM (active) in assay [5]; 0.0944 µM (active) in assay [15]; 16.8 µM (active) in assay [6]; 1.19 µM (active) in assay [7]; 29.8 µM (active) in assay [11]. Besides, the Potency result in assay [2], in assay [3], in assay [4], in assay [17], in assay [14] and in assay [18] was “inactive” in each case. Further, in assay [9], the Potency result is “inactive”. In addition, the call in [10] was inactive.
`CCOCN(C(=O)CS(=O)(=O)O)c1c(C)cccc1CC`: the Potency result in assay [1], in [2], in assay [4], in assay [17], in assay [5] and in [13] was “inactive” in each case. Besides, the Potency result in assay [14], in assay [15], in assay [16], in assay [6], in [7] and in assay [9] was “inactive” throughout. Further, the Potency result in [11] and in [12] was “inactive” throughout. Also, the call in [10] was inactive.
